Experimental data from PubChem BioAssay (NCI).
About 79,000 compounds went through this panel and 15% of them were active in at least one assay; those are over-represented in the sample as a whole. No stated cut-off is given here; in the data, active means growth inhibition above about 70%; inactive means the rest.

How the values were obtained:
[1] = NCI Yeast Anticancer Drug Screen. Data for the rad50 strain (AID 155);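 further: 0% = growth of vehicle-only cultures of the same strain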; details: S. cerevisiae rad50 strain growth inhibition; at 50.0 µM; hits give high values
Summary of the method: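 Relative growth inhibition (compound vs vehicle) was measured in yeast with a defined repair-gene alteration.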

[2] = NCI Yeast Anticancer Drug Screen. Data for the mec2-1 strain (AID 157); details: S. cerevisiae mec2-1 strain, at 50.0 µM, hits give high values
Summary of the method: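 Strain: mec2-1 (DNA repair/cell cycle alteration). Compound exposure, then growth measured; inhibition expressed relative to vehicle.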

[3] = NCI Yeast Anticancer Drug Screen. Data for the sgs1 mgt1 strain (AID 161);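 further: 0% = growth of cultures given vehicle only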; details: S. cerevisiae sgs1 mgt1 strain, at 50.0 µM, hits give high values
Summary of the method: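 Genetically altered yeast, compound exposure, growth inhibition relative to vehicle.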

[4] = NCI Yeast Anticancer Drug Screen. Data for the cln2 rad14 strain (AID 165);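 further: 0% = growth equal to vehicle treated cultures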; details: S. cerevisiae cln2 rad14 strain, at 50.0 µM, hits give high values
Summary of the method: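 Compounds are applied to the cln2 rad14 yeast strain, and growth is then compared with that of vehicle-treated cultures to give inhibition.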

[5] = NCI Yeast Anticancer Drug Screen. Data for the bub3 strain (AID 167); details: S. cerevisiae bub3 mutant strain, at 50.0 µM, hits give high values
Summary of the method: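 Screening used yeast with an engineered genetic alteration affecting cell cycle control. Compound-exposed cultures were compared with vehicle cultures, and reduced growth was taken as inhibition.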

[6] = NCI Yeast Anticancer Drug Screen. Data for the mlh1 rad18 strain (AID 175); details: S. cerevisiae mlh1 rad18 strain growth inhibition; at 50.0 µM; hits give high values
Summary of the method: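 Read-out is yeast growth inhibition, calculated against vehicle-only controls. The compound was applied to a strain engineered with DNA damage repair alterations.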

Measured: growth inhibition

CN1CCCS/C1=C1/SC(=S)N(c2ccccc2)C1=O
inactive: [1] -16.8% | [2] 13.8% | [3] -5.85% | [4] -5.75% | [5] -28.1% | [6] -17.4%

CN(C)Cc1c(-c2ccc(Br)cc2)oc(-c2ccc(Br)cc2)c1Br
inactive: [1] -31.1% | [2] -8.7% | [3] -13.9% | [4] -10.4% | [5] 4.5% | [6] 7.2%

CC(=O)NNc1nc(C)c(C(=O)NNC(=O)C(=O)Nc2ccc(C)c(C)c2)s1
inactive: [1] 8.7% | [2] -1.2% | [3] -6.05% | [4] 4.8% | [5] 20.9% | [6] -1.45%

COc1cc(OC)c(-c2cc(C(=O)O)c3cc4ccccc4cc3n2)c(OC)c1
inactive: [1] 18.2% | [2] 23.2% | [3] 24.1% | [4] 16.7% | [5] 21.6% | [6] 32%

Cc1[nH]c(-c2ccccc2)c2nc(N(C)C)oc(=O)c12
inactive: [1] -11.4% | [2] 29.3% | [3] 17.4% | [4] 10.5% | [5] 34.1% | [6] -5.25%

N#CC(NC12CC3CC(CC(C3)C1)C2)c1ccc2c(c1)OCO2 (stereo unspecified)
inactive: [1] -14.9% | [2] -5.6% | [3] -20.9% | [4] -17.1% | [5] -47.8% | [6] -44.4%

Cn1c2c(c(=O)n(C)c1=O)C(=Nc1ccccc1)C(=O)N2
inactive: [1] 0.2% | [2] 9.25% | [3] 7.2% | [4] -38.3% | [5] 1.65% | [6] 14.3%

C=CCN1C=CC=C/C1=C\C=C(/C#N)C(=O)OCC
inactive: [1] 10.8% | [2] 12.7% | [3] 7.8% | [4] -15.2% | [5] -8.65% | [6] 7.35%

NCCCN(CCCCN(CCCN)C(=O)OCc1ccccc1)C(=O)OCc1ccccc1
inactive: [1] 6.85% | [2] -13.1% | [3] -18.9% | [4] 8.55% | [5] 1.2% | [6] -55.9%

Cc1nc(Cl)c(C)c(Cl)n1
inactive: [1] 13.4% | [2] -28.6% | [3] 1.4% | [4] 5.2% | [5] -5% | [6] 15.9%

N#Cc1c(-c2ccccc2)cc(-c2ccc(Cl)cc2)[nH]c1=S
inactive: [1] 5.3% | [2] 8.2% | [3] -19.1% | [4] 20.5% | [5] 42.2% | [6] 4.65%

Cc1cccc(O)c1
inactive: [1] -11.7% | [2] -9.8% | [3] -42% | [4] -16.4% | [5] -4.65% | [6] -39.2%

C=C1C(=O)OC2/C=C(\C)C(OC(C)=O)C3OC3C(C)(O)CC(OC(=O)/C(C)=C/C)C12 (stereo unspecified)
inactive: [1] 3.35% | [2] 2.2% | [3] -15.4% | [4] -5.2% | [5] -29.7% | [6] -13.1%

C=CCOC(=O)Nc1ccc(S(=O)(=O)CC)cc1
inactive: [1] -0.95% | [2] 5.95% | [3] -4.55% | [4] -21.6% | [5] 22.8% | [6] -1.65%

CCCC(C)NC(=O)c1ccc(Cl)c(Cl)c1 (stereo unspecified)
inactive: [1] 0.25% | [2] 4.9% | [3] 13.1% | [4] 8.3% | [5] 9.15% | [6] 24.6%

COC(=O)c1cccnc1C#N
inactive: [1] 2.2% | [2] -0.95% | [3] 2.9% | [4] -5.95% | [5] 0.55% | [6] 0.4%

O=C(CCl)Nc1cc(C(F)(F)F)ccc1Cl
inactive: [1] -0.15% | [2] 1.75% | [3] 18.1% | [4] 4.85% | [5] 23.9% | [6] 1.15%

CCCCOC(=O)C1CC2CC1C1OC21 (stereo unspecified)
inactive: [1] -67.6% | [2] -63.3% | [3] -23.7% | [4] -0.3% | [5] -51.9% | [6] -33.5%

CC/C(=N\O)c1ccc2cc(Cl)c3ccccc3c2c1
inactive: [1] 21.7% | [2] 25.4% | [3] 44.5% | [4] 8.75% | [5] 54.2% | [6] 31.9%

CCOC(=O)C(=O)C1C(=O)Nc2ccccc21 (stereo unspecified)
inactive: [1] -12.4% | [2] -4.9% | [3] -6.35% | [4] -2.5% | [5] -18.4% | [6] -12.6%

CC(=O)n1ccc(=O)[nH]c1=O
inactive: [1] 8.9% | [2] 0.2% | [3] 0.45% | [4] -38.8% | [5] -11.9% | [6] 16.4%
